Whole data set: some 33,000 sequences, median “E-score (-0.5 to 0.5)” near -0.043, cut for the highest 2% near 0.37. The full list was thinned out, with the highest values kept by preference.
target: T1, Upc2 (UniProt Q12151); test: PBM E-score (8-mer binding enrichment) (E-score (-0.5 to 0.5)); higher = stronger / more preferred TF binding; settings: protein concentration: 200 nM; construct: GST-full length
T1 sequence: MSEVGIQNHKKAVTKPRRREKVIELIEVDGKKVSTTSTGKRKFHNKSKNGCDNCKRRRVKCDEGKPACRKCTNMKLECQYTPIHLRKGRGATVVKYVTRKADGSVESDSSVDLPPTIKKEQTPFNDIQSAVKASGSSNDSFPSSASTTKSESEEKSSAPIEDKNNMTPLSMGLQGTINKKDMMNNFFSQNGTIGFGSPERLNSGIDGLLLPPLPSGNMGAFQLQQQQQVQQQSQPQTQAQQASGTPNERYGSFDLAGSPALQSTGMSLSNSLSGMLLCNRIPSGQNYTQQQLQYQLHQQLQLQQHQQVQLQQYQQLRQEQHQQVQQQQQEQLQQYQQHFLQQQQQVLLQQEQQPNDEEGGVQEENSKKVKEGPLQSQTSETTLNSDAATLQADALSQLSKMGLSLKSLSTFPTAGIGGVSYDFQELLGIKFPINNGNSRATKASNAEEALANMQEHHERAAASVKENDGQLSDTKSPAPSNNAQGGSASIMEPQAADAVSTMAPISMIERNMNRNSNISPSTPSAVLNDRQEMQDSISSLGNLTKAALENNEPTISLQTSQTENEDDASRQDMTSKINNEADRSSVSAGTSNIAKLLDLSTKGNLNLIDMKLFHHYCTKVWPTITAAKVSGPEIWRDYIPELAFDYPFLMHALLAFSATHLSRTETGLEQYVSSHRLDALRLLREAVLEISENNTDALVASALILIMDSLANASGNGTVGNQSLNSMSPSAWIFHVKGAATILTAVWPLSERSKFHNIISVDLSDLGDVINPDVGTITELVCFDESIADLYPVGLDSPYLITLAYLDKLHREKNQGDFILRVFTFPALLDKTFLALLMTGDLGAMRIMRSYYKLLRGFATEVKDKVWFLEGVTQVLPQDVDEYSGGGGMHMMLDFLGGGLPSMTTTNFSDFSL
In short: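 Yeast transcription factors carrying a GST tag, as full-length proteins or DNA-binding domains, were produced by PURExpress in vitro transcription/translation. About 100-200 nM protein was applied to universal all-10-mer Agilent arrays, double-stranded by primer extension on fresh or once-stripped slides. Bound protein was detected with fluorescent anti-GST, and scans were normalised with masliner. The Universal PBM Analysis Suite gave each ungapped eight-base word, pooled with its reverse complement, an E-score, a modified Wilcoxon-Mann-Whitney statistic.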

Row | Sequence | PBM E-score
1 | GATTAGCC | 0.0747
2 | CGCAAACA | 0.0866
3 | GCTTCGGA | 0.102
4 | CCTAAACG | 0.472
5 | ACCGTTTG | 0.333
6 | CCACGACA | -0.131
7 | CCGTACAG | 0.418
8 | GGCGTAAA | 0.279
9 | AACGACTA | 0.379
10 | GGTACCAC | -0.18
11 | ATTAAACC | -0.0396
12 | GCCCCGCC | 0.112
13 | CGTAAAGC | 0.403
14 | ACTGTTCG | 0.16
15 | AGATCGTG | 0.0463
16 | AGCGTATA | 0.444
17 | AGTTCGTG | 0.158
18 | AAGAGGCT | -0.257
19 | AAGGTACG | 0.393
20 | AACGAGGT | 0.448
21 | GCATCGGA | -0.0207
22 | AGATCTCG | 0.235
23 | ACAGTAGA | -0.0149
24 | GCGTATTA | 0.0994
25 | ACCGAGTA | 0.25

Row | Sequence | PBM E-score
26 | AGTCGTCA | -0.167
27 | CACCCTTC | -0.0111
28 | GGGACGAC | -0.244
29 | GTATATAA | 0.298
30 | ATTACCGC | 0.0457
31 | AGGCCAAG | -0.17
32 | ACGTTTAA | 0.407
33 | CCGAAACG | 0.346
34 | GGGAACCA | -0.165
35 | TGCACGAA | 0.145
36 | ACCATACA | -0.0345
37 | ACGTTTAC | 0.369
38 | CAAGTAAA | 0.0181
39 | AAACGACT | 0.456
40 | GACGACAC | -0.079
41 | ACGTTCCA | 0.116
42 | CCGGAGCA | -0.0221
43 | ACGAGCTG | 0.36
44 | AAGACTGG | -0.109
45 | AGCAAGCT | -0.253
46 | AGCGATCA | 0.11
47 | CTCTCCAA | -0.0403
48 | ATATGGTA | 0.158
49 | AATCGAGC | 0.286
50 | ACCGTTTA | 0.458

Row | Sequence | PBM E-score
51 | AGTCGTAT | 0.467
52 | ATTTTACC | 0.00835
53 | TATCAGGA | 0.0996
54 | ATCTTACA | 0.0167
55 | GTACTCTA | -0.0205
56 | GGGCTGTA | -0.0846
57 | ATTCTAAA | 0.155
58 | GTTCTCCA | -0.109
59 | AGTACACA | 0.143
60 | CACGACCG | 0.00924
61 | GTCGCTGA | -0.0513
62 | CGGCGCTC | 0.16
63 | ATTGGGAC | -0.218
64 | AAGGTTAT | -0.0588
65 | AATTCGTG | -0.0513
66 | GTATAGAA | 0.345
67 | GGTACGTA | 0.313
68 | GCTATGCC | -0.282
69 | CACGAGAA | 0.0693
70 | CCGTTTTA | 0.118
71 | CCGAGCTC | 0.197
72 | AGTCGCTC | 0.0535
73 | CGTTTAAC | 0.473
74 | CCGGAACC | -0.113
75 | GCATCGAA | 0.00261

Row | Sequence | PBM E-score
76 | AGCGTGAA | -0.0302
77 | ATCTCGTG | 0.124
78 | CTTAGGCA | -0.361
79 | ACGAGACC | 0.347
80 | TAATACTA | 0.105
81 | CGCATAGA | 0.158
82 | CTTTCGGA | -0.11
83 | ACTGAACT | -0.0256
84 | GGTTATAC | 0.383
85 | TACATCGA | 0.038
86 | CGTAAAGA | 0.412
87 | GAACGACA | 0.437
88 | GCAGTATA | 0.219
89 | AGTACGCA | -0.0414
90 | TTGACCAA | -0.179
91 | GTATCGGA | 0.229
92 | ATAACGTG | 0.0885
93 | CATCGTAA | 0.389
94 | AGGATAGG | -0.0689
95 | AGTATACA | 0.149
96 | CTCTACGA | 0.409
97 | CGTGCACG | 0.134
98 | GCCTCCCC | -0.149
99 | AGATACGC | 0.201
100 | AACGATCC | 0.345

Row | Sequence | PBM E-score
101 | AACTGGTG | -0.163
102 | AGTGAACT | -0.117
103 | CTGTACAC | 0.152
104 | CACGAGTG | 0.0785
105 | CATTTTTC | 0.0327
106 | ACGAGGTC | 0.371
107 | AGAGGGTG | -0.171
108 | CGGTTCAC | -0.117
109 | GGATGGTA | 0.0248
110 | CCGGTACA | 0.106
111 | AATACCGC | -0.131
112 | CTTTCGTA | 0.416
113 | GAAATATA | 0.127
114 | CAATCGTC | -0.144
115 | CCGTCGAA | 0.0446
116 | CGGGAACG | 0.404
117 | GTATAAAC | 0.4
118 | AACGAGCG | 0.442
119 | ACCCGTAG | -0.11
120 | ACGATCGG | 0.295
121 | ATAAACTG | -0.0103
122 | CAACGAAG | 0.235
123 | TAGTACGA | 0.401
124 | CGCTACGA | 0.421
125 | GGTTCGGA | -0.168

Row | Sequence | PBM E-score
126 | CACGATGA | 0.169
127 | ACCCGCTG | -0.245
128 | CAGTCGTC | -0.106
129 | GAGTACGC | -0.0301
130 | CCGTATCG | 0.319
131 | AGGTGCTG | -0.387
132 | ATAAGTCC | -0.0003
133 | AAAACGAG | 0.316
134 | CCGTACAC | 0.382
135 | CGAAACGA | 0.447
136 | AACGTCAC | -0.0182
137 | AATGAGCT | -0.163
138 | AGAAGCGG | -0.222
139 | CCGATACG | 0.392
140 | ATCAGTGC | -0.0682
141 | ACTTAACG | 0.339
142 | GCTGAGAC | -0.203
143 | CACGTACC | 0.188
144 | CGTTCGTC | 0.293
145 | AACGAGTT | 0.399
146 | GCTGGATA | -0.131
147 | ACGAGATA | 0.355
148 | CGCTGGGA | -0.0151
149 | CCCTCACA | -0.164
150 | ATACATGC | 0.169

Row | Sequence | PBM E-score
151 | GCATACAA | -0.0164
152 | ATTACGAA | 0.339
153 | ATCCACCC | -0.179
154 | AGTTTAAA | 0.11
155 | TAAGACAA | 0.0602
156 | GACGCCAA | -0.0565
157 | AAGAACGT | 0.108
158 | TCATGAAA | 0.0303
159 | AGCGCTTG | -0.188
160 | ACGTCGTA | 0.458
161 | TATCGTGA | 0.0236
162 | ACCAAACG | 0.4
163 | CCTGCCAA | -0.0976
164 | TCACGAGA | 0.0145
165 | GCTAGCTA | 0.0155
166 | GTATAAGA | 0.395
167 | ATTTACGC | 0.154
168 | AGCCGTAT | 0.378
169 | CACGAGTC | 0.00415
170 | AGTGGTCC | -0.123
171 | ACTATACT | 0.152
172 | CCTAGTGC | -0.199
173 | CGGGTACG | 0.43

Reference: the supplement of paper PMC3334620
